# For some assays here: Entries with a potency or affinity are not part of this list.
# How the values were obtained:
# Design in all cases: scale not given: direction of the effect not stated beside the values
# [1] = target: Protein translocase subunit SecA (Escherichia coli (strain K12)) (UniProt P10408); test: Assay to Identify E. coli SecA ATPase Inhibitors; type: functional; conditions: 30 µM
# [2] = target: T1, Ubiquitin-activating enzyme e1, putative (Leishmania donovani (strain BPK282A1)) (UniProt E9BSI1); test: Leishmania donovani Ubiquitin Activating Enzyme (LdE1); type: functional; conditions: 30 µM
# T1 sequence (whole entry): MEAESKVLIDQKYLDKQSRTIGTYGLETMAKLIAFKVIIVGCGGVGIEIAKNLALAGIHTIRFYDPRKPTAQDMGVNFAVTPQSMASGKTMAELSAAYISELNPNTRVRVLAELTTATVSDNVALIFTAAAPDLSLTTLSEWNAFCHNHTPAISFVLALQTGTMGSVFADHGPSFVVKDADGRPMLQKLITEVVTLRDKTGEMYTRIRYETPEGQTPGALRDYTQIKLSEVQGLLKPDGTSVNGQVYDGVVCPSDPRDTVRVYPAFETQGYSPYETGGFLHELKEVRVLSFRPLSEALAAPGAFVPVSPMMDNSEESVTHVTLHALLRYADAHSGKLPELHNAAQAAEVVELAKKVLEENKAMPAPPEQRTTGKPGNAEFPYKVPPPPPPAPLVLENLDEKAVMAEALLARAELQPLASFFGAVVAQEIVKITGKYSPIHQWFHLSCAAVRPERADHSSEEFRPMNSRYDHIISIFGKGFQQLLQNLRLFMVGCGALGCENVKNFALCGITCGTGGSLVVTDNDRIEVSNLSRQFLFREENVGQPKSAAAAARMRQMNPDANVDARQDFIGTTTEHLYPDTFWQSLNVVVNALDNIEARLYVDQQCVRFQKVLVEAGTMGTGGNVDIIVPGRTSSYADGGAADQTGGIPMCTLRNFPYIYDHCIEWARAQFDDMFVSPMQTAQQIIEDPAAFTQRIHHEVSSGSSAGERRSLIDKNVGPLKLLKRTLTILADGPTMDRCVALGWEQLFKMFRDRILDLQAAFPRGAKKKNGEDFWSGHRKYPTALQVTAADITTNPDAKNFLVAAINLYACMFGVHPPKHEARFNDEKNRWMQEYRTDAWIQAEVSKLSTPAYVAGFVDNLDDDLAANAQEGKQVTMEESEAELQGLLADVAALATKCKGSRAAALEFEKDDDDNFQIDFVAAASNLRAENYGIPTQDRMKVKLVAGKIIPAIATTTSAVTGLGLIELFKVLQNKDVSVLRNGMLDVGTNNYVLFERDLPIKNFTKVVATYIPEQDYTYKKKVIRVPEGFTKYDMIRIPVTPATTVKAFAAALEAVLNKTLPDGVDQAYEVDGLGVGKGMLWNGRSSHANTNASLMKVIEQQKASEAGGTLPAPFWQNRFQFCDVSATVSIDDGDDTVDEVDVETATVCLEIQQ
# [3] = target: AMP-activated protein kinase, AMPK (Homo sapiens) (UniProt P54646+O43741+P54619+Q9UGJ0+Q9Y478+Q13131+Q9UGI9); test: AMP-dependent Kinase enzyme assay. An in vitro enzyme assay that detects ADP turnover that is directly proportional to AMPK activity. This uses naive AMPK that is activated during the assay with MK-8722; type: functional; conditions: 30 µM
# [4] = target: Sialic acid-binding Ig-like lectin 9 (Homo sapiens) (UniProt Q9Y336); test: Hs-Siglec9 ALPHAscreen SOP 20170721; conditions: 10 µM
# [5] = system: Trypanosoma cruzi; test: Trypanosoma cruzi phosphomannomutase and mannose-1-phosphate guanylyltransferase assay; type: functional; conditions: 10 µM
# [6] = target: T2, Arginase-2, mitochondrial (Homo sapiens) (UniProt P78540); test: in vitro enzyme assay to detect the production of urea directly proportional to the activity of Arginase II; type: functional; conditions: 33.3 µM; also: in the data most compounds retested in dose-response had high values
# T2 sequence (whole entry): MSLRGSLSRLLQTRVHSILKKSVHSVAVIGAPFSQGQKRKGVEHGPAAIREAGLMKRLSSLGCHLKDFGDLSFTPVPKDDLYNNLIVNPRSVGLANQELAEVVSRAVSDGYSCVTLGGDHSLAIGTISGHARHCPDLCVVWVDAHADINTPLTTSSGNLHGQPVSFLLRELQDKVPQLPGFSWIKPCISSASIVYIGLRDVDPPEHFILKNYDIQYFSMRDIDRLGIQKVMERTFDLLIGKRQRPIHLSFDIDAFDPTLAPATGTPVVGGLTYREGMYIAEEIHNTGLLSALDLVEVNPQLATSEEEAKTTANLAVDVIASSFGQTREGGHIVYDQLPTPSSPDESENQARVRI
# [7] = target: T3, Proteasome subunit beta (Trypanosoma cruzi) (UniProt O96673); test: Trypanosoma cruzi proteasome chymotrypsin-like activity (TcProtChymo) assay.; also: in the data most compounds retested in dose-response had high values; type: functional; conditions: 9.37 µM
# T3 sequence (whole entry): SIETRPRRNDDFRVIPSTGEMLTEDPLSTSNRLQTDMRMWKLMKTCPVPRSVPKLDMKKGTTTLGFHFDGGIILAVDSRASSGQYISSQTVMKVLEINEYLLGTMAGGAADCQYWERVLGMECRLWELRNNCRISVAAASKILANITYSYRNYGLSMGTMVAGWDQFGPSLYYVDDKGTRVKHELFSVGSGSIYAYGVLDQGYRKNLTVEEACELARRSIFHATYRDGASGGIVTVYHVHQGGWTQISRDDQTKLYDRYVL
# [8] = species on record: Homo sapiens; test: To identify inhibition of the IFN signalling (Jak-Stat) pathway via expression of an eGFP reporter gene under the control of an IFN-stimulated response element (ISRE) containing MxA promoter.; type: functional; conditions: 30 µM
# [9] = target: T4, Tyrosyl-tRNA synthetase, putative (Trypanosoma cruzi (strain CL Brener)) (UniProt Q4DSP6); test: Trypanosoma cruzi tyrosyl tRNA synthetase (TcYRS) _High Tyrosine SOP; type: functional; conditions: 30 µM; also: in the data most compounds retested in dose-response had high values
# T4 sequence (whole entry): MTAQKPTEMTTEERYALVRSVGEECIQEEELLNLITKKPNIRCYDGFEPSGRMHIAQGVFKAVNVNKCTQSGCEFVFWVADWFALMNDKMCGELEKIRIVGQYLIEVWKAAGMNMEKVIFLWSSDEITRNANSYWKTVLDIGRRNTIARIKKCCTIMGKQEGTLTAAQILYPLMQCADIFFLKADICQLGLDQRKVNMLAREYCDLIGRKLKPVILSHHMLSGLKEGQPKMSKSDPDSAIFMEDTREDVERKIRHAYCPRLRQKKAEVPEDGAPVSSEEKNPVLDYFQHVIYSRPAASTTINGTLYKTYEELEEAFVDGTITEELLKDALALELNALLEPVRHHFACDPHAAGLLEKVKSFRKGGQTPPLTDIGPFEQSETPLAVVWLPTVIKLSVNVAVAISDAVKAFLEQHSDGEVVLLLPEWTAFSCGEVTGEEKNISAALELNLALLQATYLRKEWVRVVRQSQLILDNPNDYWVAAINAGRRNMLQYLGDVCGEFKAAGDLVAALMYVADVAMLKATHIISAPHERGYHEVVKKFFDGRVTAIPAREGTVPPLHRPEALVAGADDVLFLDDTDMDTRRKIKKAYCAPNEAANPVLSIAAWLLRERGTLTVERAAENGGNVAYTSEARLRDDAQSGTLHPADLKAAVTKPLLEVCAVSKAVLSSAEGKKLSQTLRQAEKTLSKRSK
# [10] = target: T4, Tyrosyl-tRNA synthetase, putative (Trypanosoma cruzi (strain CL Brener)); test: Trypanosoma cruzi tyrosyl tRNA synthetase (TcYRS) SOP; type: functional; conditions: 30 µM
# [11] = target: Chromo domain-containing protein 1 (Saccharomyces cerevisiae (strain ATCC 204508 / S288c) (Baker's yeast)) (UniProt P32657); test: ScCHD-1 Enzyme Inhibition Assay; type: functional; conditions: 30 µM; also: in the data most compounds retested in dose-response had high values
# Chromo domain-containing protein 1 (Saccharomyces cerevisiae (strain ATCC 204508 / S288c) (Baker's yeast)), sequence (P32657 whole entry, the tested form may be a part): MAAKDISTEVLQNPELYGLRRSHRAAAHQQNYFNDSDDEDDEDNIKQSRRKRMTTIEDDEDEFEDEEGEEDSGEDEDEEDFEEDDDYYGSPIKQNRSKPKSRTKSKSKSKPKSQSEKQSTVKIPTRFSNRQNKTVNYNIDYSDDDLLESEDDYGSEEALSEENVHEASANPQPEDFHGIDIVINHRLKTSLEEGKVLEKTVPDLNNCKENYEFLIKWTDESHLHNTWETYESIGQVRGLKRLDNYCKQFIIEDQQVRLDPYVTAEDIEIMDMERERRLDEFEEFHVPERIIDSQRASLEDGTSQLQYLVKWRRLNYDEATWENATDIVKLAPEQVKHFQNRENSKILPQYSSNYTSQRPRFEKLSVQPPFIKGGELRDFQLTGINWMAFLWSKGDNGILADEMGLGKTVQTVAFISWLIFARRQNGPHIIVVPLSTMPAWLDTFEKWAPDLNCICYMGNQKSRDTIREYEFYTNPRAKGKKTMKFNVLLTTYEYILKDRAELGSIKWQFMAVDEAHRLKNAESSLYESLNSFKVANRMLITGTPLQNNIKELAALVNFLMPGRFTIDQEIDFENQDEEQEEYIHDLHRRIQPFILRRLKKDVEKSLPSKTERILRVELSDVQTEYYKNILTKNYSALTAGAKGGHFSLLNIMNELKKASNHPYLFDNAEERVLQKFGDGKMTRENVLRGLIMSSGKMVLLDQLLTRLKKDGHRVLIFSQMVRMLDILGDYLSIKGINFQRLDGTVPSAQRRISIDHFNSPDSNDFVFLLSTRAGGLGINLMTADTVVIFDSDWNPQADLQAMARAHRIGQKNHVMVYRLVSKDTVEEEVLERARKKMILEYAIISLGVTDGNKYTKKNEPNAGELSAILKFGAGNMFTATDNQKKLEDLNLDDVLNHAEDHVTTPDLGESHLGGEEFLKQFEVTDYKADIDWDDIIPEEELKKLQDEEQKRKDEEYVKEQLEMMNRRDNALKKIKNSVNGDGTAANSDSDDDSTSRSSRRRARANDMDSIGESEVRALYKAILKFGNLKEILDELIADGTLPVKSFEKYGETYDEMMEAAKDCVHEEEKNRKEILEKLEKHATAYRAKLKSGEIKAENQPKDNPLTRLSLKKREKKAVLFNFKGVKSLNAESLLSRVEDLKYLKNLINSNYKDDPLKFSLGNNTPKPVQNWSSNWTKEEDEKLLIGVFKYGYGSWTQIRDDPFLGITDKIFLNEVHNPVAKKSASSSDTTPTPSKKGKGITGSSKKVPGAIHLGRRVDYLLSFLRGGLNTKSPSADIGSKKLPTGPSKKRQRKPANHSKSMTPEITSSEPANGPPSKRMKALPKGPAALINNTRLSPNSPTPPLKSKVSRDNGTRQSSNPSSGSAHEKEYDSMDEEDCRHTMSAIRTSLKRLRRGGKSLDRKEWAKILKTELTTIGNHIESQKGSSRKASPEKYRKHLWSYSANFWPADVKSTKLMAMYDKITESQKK
# Sialic acid-binding Ig-like lectin 9 (Homo sapiens), sequence (Q9Y336 whole entry): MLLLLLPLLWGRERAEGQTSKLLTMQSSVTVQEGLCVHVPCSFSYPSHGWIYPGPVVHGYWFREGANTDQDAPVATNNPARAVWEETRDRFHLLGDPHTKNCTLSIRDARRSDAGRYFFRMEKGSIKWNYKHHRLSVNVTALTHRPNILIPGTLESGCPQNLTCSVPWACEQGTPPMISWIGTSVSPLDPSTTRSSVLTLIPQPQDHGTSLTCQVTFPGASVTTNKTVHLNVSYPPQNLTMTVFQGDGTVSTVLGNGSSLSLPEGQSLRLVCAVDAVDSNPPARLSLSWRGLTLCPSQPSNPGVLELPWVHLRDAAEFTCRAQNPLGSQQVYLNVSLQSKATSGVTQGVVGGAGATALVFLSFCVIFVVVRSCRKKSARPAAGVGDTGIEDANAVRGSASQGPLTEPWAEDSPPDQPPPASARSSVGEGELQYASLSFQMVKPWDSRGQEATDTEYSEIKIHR
# Protein translocase subunit SecA (Escherichia coli (strain K12)), sequence (P10408 whole entry): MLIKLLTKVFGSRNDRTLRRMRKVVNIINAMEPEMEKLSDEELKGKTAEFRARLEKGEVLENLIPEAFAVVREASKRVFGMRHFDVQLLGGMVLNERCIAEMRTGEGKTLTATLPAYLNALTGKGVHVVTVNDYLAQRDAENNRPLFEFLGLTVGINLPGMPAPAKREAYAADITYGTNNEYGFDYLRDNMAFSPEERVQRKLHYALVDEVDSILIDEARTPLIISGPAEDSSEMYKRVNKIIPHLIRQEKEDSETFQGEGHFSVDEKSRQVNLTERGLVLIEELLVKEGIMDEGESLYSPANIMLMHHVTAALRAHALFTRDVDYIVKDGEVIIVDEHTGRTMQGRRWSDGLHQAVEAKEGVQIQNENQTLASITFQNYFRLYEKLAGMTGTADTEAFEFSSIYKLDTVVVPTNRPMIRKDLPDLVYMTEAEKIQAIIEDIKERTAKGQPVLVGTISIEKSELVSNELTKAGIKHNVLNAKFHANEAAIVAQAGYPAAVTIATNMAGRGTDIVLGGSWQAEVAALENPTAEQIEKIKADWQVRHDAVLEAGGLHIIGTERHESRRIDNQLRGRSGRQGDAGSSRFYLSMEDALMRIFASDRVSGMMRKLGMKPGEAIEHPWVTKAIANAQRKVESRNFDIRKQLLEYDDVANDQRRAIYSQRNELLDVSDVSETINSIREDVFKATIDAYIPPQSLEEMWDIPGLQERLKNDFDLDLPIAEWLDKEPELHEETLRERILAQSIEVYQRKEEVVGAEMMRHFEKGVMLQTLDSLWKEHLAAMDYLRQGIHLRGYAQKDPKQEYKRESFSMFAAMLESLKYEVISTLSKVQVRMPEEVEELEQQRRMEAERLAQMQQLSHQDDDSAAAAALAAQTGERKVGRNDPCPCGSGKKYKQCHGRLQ
SMILES,Percent Effect [1] [%],Percent Effect [2] [%],Percent Effect [3] [%],Percent Effect [4] [%],Percent Effect [5] [%],Percent Effect [6] [%],Percent Effect [7] [%],Percent Effect [8] [%],Percent Effect [9] [%],Percent Effect [10] [%],Percent Effect [11] [%]
Cc1cc(C(=O)NCC2COCc3c(C)nnn3C2)no1 (configuration not stated),-6.44,2.6,-3,3.99,-0.295,-9.65,7.65,-19,2.15,11.1,-0.439
CCc1nc(CN2CCCN(Cc3cnn(C)c3)CC2)no1,2.29,5.48,-1.06,0.0732,-2.35,0,17.2,3.79,4.3,12.5,-13.7
Cc1ccc(CN2Cc3nnn(C)c3C(COCCN(C)C)C2)s1 (configuration not stated),-6.87,2.7,-1.39,-1.89,-5.57,-3.72,4.89,15,2.15,8.64,-3.26
Cc1nc2cc(C(=O)N3CCCC(n4cncn4)C3)ccc2n1C (configuration not stated),-4.14,5.41,-2.29,11.4,9.75,-0.924,-5.21,0.593,3.96,13.4,-2.87
CN(Cc1cccc(F)c1)C(=O)CN1CCCC1CCc1ccccc1 (configuration not stated),-3.56,-7.79,2.67,4.42,3.44,-1.38,2,-5.85,1.07,-3.7,113
Cc1noc(C)c1CCC(=O)N1CCN(CCn2cncn2)CC1,-2.87,4.17,-6.26,2.38,0.68,1.77,21.1,-11.6,8.42,10.3,-3.13
COc1cc(C)nc(N2CCN(C(=O)CCn3cc(C)cn3)CC2)n1,-1.32,10.1,1.67,2.37,-6.52,4.94,-6.47,11,-6.4,11.4,-2.89
CN(Cc1ccco1)Cc1ccccc1CNC(=O)c1ccncc1,-4.48,5.41,13.1,4.84,0.386,0,12.8,-3.63,2.65,4.88,-2.3
CNS(=O)(=O)c1ccc(CNC(=O)NCC2CCOC2)cc1 (configuration not stated),-3.53,15.6,0.491,2.49,1.86,-0.21,11.7,-1.37,7.62,14.1,-9.18
CC(C)c1nc2n(n1)CC(NCc1nnc(-c3ccco3)o1)CC2 (configuration not stated),-2.41,0,-14.3,-0.788,5.94,0.802,-3.06,-2.24,3.45,6.17,-0.171
N#Cc1cnn(-c2ccc(C(=O)Nc3ccccn3)cc2)c1N,-1.12,17.7,3.05,-10.6,7.65,-6.46,19.7,8.19,13.3,29.1,-3.72
COc1ccc(CN(Cc2cncn2C)CC2CCCO2)cc1OC (configuration not stated),-3.49,12.2,11.9,0.383,-2.37,3.94,9.52,-8.46,5.38,11.7,-15
COCCN1C(=O)C[C@H]2[C@H]1CCN2Cc1ccc(OC)cc1,-2.83,5.33,11,-2.04,-9.45,7.69,13.5,17.5,3.19,6.41,-5.69
CNC(=O)CS(=O)(=O)C1CCN(S(=O)(=O)C2CC2)CC1,-3.71,0,-0.0113,-2.43,0.979,1.36,4.79,3.03,3.23,5,-0.451
CC1CCCN(CCNC(=O)c2ccn(-c3ccccc3)n2)C1 (configuration not stated),-0.427,18.2,2.11,-6.84,-8.05,4.63,5.07,16.5,8.74,12.2,-8.6
Cc1ccc(CNC(C)c2ccc3[nH]c(=O)[nH]c3c2)s1 (configuration not stated),-3.59,13.5,-7.56,14,5,-5.61,-0.721,14.9,2.46,11.1,-6.23
COc1ncccc1C(=O)NCC1Cc2ccccc2O1 (configuration not stated),-0.887,5.48,2.87,0.0975,-1.76,1.36,21.3,-1.66,4.3,12.5,-7.46
CN(CCC(F)(F)F)C(=O)C1CCCN1C(=O)OC(C)(C)C (configuration not stated),-3.42,2.74,0.924,-4.88,2.15,2.27,-2.31,-3.94,3.23,2.5,-0.543
Cc1ccc(C(=O)N2CCN(C(=O)NC(C)Cn3ccnc3)CC2)o1 (configuration not stated),-1.19,10.5,2.03,13.1,3.38,2.3,4.51,18.1,3.43,19.5,-13.5
CC(C)c1nnc2n1CCN(Cc1csc(CC(=O)N(C)C)n1)C2,2.63,18.4,10.8,3.17,-4.7,-4.6,11.5,34.2,-0.49,7.32,-15
COc1c(CNCc2ccc(N(C)C)nc2)c(C(C)C)nn1C,-3.16,13.2,-3.28,6.83,6.39,4.6,6.01,13.5,5.39,17.1,-12.6
Cc1nn(C)c(C)c1C1CCCN1Cc1nc(-c2ccco2)oc1C (configuration not stated),-4.35,18.9,-4.34,-6.83,-1.76,3.14,11.3,18.9,8.91,13.4,-8.93
